Test results from PubChem BioAssay.
A number with no mark means an inactive call. For some assays here: Measured potencies and affinities stand elsewhere. Active and inactive are the calls of the source. Unless noted, the rule behind the calls is not given here.

Key:
[1] = antimalarial activity against Dd2 strain (AID 2302;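 active = growth inhibition above 50% at the single 2 µM test dose, taken to imply half-maximal potency below 2 µM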;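 note: 0% = DMSO untreated growth and 100% = chloroquine plus artemisinin killed control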); settings: P. falciparum Dd2 in RBCs, LDH growth readout, 72 h; at 2 µM; active compounds read high
[2] = human hepatoma cell viability loss – ATP luminescence, cytotoxicity control for P. falciparum antimalarial project, primary screen (AID 2303;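 active = inhibition above 50%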;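 note: 0% = DMSO wells and 100% = digitonin-killed cells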); settings: HepG2 viability, 24-48 h, at 10 µM, active compounds read high
[3] = target: L-lactate dehydrogenase (Plasmodium falciparum (isolate CDC / Honduras)) (UniProt Q27743); assay: PfLDH activity inhibition – cell lysate, 3D7 strain, counter-screen for P. falciparum growth inhibition project (AID 2304);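 note: 0% = vehicle and 100% = reference inhibitor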; settings: P. falciparum 3D7 crude extract, LDH APAD/NBT absorbance; at 2 µM; active compounds read high
L-lactate dehydrogenase (Plasmodium falciparum (isolate CDC / Honduras)), sequence (Q27743 whole entry, looked up): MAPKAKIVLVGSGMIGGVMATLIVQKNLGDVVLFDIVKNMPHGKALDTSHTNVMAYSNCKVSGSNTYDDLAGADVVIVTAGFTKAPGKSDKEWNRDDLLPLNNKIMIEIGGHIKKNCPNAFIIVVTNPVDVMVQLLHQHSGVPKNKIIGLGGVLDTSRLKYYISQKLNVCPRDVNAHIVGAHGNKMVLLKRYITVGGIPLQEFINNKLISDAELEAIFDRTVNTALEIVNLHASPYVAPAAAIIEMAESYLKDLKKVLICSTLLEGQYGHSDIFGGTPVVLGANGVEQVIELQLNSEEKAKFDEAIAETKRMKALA

[4] = inhibition of 3D7 malaria parasite growth – strain 3D7 (AID 2306);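 note: 0% = DMSO wells and 100% = chloroquine plus artemisinin control wells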; settings: P. falciparum 3D7 erythrocytic growth, LDH absorbance, 72 h; at 2 µM; active compounds read high
[5] = target: Calcium-dependent protein kinase 1 (Plasmodium falciparum (isolate 3D7)) (UniProt P62344); assay: PfCDPK1 kinase inhibitors, biochemical, TCAMS library (AID 1159585; cut-off not given, nearly all actives have IC50 up to about 0.98 µM;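 note: inhibitors leave more ATP so luminescence rises with inhibition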); settings: recombinant PfCDPK1, Kinase-Glo ATP depletion luminescence
Calcium-dependent protein kinase 1 (Plasmodium falciparum (isolate 3D7)), sequence (P62344 whole entry, looked up): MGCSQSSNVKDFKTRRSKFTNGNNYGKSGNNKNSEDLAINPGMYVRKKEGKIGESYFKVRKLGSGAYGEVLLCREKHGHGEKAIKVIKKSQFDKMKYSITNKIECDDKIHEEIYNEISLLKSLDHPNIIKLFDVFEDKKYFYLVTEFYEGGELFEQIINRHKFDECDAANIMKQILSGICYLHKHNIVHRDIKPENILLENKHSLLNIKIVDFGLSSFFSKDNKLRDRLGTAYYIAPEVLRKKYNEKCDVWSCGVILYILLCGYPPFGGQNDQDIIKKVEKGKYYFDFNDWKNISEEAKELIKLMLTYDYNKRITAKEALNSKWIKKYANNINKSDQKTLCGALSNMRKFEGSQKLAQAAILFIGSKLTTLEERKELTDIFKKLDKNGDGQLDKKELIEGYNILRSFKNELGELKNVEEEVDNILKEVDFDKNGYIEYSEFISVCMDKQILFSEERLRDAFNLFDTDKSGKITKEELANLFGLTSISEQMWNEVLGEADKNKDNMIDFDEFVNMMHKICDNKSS

[6] = target: Plasmodium falciparum protein kinase 6 (PK6, PF3D7_1337100) (UniProt Q8IDW1); assay: PfPK6 kinase inhibitors, biochemical, TCAMS library (AID 1159586); settings: recombinant PfPK6, Kinase-Glo ATP depletion luminescence
Plasmodium falciparum protein kinase 6 (PK6, PF3D7_1337100), sequence (Q8IDW1 1-305): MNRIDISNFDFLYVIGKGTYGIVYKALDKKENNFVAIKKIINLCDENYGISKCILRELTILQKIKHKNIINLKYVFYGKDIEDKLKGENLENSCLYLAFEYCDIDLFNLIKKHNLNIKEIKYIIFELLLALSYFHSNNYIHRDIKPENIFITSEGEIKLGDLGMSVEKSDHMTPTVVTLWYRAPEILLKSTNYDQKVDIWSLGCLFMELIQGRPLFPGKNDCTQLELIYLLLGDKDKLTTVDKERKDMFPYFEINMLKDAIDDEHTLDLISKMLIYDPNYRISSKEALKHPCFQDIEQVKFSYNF

[7] = target: Protein kinase 7 (PK7), Plasmodium falciparum 3D7 (PF3D7_0213400) (UniProt Q7YTF7); assay: inhibition of Plasmodium PK7 catalytic activity – biochemical, TCAMS antimalarial set, Kinase-Glo luminescence (AID 1159587); settings: recombinant PfPK7, Kinase-Glo ATP depletion luminescence
Protein kinase 7 (PK7), Plasmodium falciparum 3D7 (PF3D7_0213400), sequence (Q7YTF7 1-343): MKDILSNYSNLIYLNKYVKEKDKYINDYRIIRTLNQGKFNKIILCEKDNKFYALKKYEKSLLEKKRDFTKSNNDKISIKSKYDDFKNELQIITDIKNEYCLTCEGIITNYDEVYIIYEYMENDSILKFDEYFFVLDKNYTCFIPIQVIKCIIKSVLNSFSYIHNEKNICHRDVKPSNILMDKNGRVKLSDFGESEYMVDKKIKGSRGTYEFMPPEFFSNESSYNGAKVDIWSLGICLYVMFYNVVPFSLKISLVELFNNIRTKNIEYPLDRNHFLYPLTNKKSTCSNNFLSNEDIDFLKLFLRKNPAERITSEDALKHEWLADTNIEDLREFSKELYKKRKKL

[8] = target: Calcium-dependent protein kinase 4 (Plasmodium falciparum (isolate 3D7)) (UniProt Q8IBS5); assay: PfCDPK4 kinase inhibitors, biochemical, TCAMS library (AID 1159588; cut-off not given, nearly all actives have IC50 up to about 0.91 µM); settings: recombinant PfCDPK4, Kinase-Glo ATP depletion luminescence
Calcium-dependent protein kinase 4 (Plasmodium falciparum (isolate 3D7)), sequence (Q8IBS5 whole entry, looked up): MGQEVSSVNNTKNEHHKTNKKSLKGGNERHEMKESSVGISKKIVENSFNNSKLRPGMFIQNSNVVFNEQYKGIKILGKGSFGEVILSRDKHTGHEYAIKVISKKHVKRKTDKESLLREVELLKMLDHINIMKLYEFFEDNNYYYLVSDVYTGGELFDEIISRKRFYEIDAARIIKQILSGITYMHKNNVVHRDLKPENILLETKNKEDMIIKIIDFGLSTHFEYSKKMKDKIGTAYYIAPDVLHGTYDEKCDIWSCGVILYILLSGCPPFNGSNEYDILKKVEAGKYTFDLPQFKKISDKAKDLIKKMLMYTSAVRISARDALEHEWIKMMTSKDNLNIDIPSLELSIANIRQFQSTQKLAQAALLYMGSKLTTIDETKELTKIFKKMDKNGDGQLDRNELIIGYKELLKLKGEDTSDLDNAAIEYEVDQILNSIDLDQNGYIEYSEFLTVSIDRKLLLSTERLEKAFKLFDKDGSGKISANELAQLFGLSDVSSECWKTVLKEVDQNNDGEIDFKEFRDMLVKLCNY

Compound	growth inhibition [1]	inhibition [2]	inhibition [3]	growth inhibition [4]	outcome [5]	outcome [6]	outcome [7]	outcome [8]
O=C(NCc1ccc(F)cc1)Nc1cccc(-c2ccc(-c3nc4ccc(F)cc4[nH]3)cc2)c1	96% (active)	7%	-3%	101% (active)	inactive	inactive	inactive	inactive
COc1ccc(-c2ccc(NC(=O)c3ccc(C#N)cc3)cc2)cc1CN1CCNCC1	42%	23%	0%	96% (active)	inactive	inactive	inactive	inactive
CCn1cc2c3c(cc(C(=O)N[C@@H](Cc4ccccc4)[C@H](O)CNC4CCOCC4)cc31)N(C)S(=O)(=O)CC2	98% (active)	-10%	0%	98% (active)	inactive	inactive	inactive	inactive
CN(C)c1ccc(CN2CCCCC(NC(=O)c3cc(-c4ccccc4F)cs3)C2)cc1 (stereo not given)	28%	13%	5%	100% (active)	inactive	inactive	inactive	inactive
CCN(CC)CCN(Cc1ccc(-c2ccc(C(F)(F)F)cc2)cc1)C(=O)Cn1c(CCc2cccc(F)c2F)nc(=O)c2sccc21	70% (active)	70% (active)	6%	96% (active)	inactive	inactive	inactive	inactive
O=C(N[C@H]1CCN(CCc2ccc(O[C@H]3CCNC3)c(Br)c2)C1)c1ccc(Cl)c(Cl)c1	0%	28%	-4%	100% (active)	inactive	inactive	inactive	inactive
COc1cc2ncnc(Nc3ccc(OCc4ccccc4)c(OCc4ccccc4)c3)c2cc1OC	57% (active)	4%	-1%	100% (active)	inactive	inactive	inactive	inactive
CNCCNCc1ccc(-c2ccc(-c3nc4c(C)cccc4[nH]3)cc2)cc1	79% (active)	19%	-5%	96% (active)	inactive	inactive	inactive	inactive
CN1CCCC(CN2CCN(Cc3cccc(-c4csc(-c5nc6ccccc6[nH]5)c4)c3)CC2)C1 (stereo not given)	100% (active)	65% (active)	-4%	100% (active)	inactive	inactive	inactive	inactive
CN(C)CCCOc1ccc(-c2csc(NC(N)=NCc3ccccc3)n2)cc1	97% (active)	57% (active)	5%	100% (active)	inactive	inactive	inactive	inactive
CN(C)S(=O)(=O)c1ccc(Nc2nc(NCCC3C=NC=N3)nc3cc[nH]c(=O)c23)cc1 (stereo not given)	63% (active)	8%	2%	96% (active)	inactive	inactive	inactive	inactive
Cc1ccc(NC(=O)c2ccc(C(=O)NC3CCN(CC4CCCCC4)CC3)cc2)cc1	0%	36%	-6%	93% (active)	inactive	inactive	inactive	inactive
O=C1NC(c2ccccc2)C2(CCN(CC(O)COc3cccc4ncccc34)CC2)O1 (stereo not given)	95% (active)	5%	-4%	92% (active)	inactive	inactive	inactive	inactive
Cn1cncc1C(=O)Nc1cccc(-c2csc(-c3nc4ccccc4[nH]3)c2)c1	64% (active)	15%	-3%	102% (active)	inactive	inactive	inactive	inactive
COc1cc2nc(NCc3cccc(CNC(=O)c4ccc(-c5ccc(C(C)=O)cc5)cc4)c3)nc(N)c2cc1OC	72% (active)	32%	-2%	100% (active)	inactive	inactive	inactive	inactive
CC(C)c1cc(C(=O)N[C@@H](Cc2ccccc2)[C@H](O)CNC2CCCCC2)cc(N2CCCC2=O)c1	98% (active)	-11%	5%	101% (active)	inactive	inactive	inactive	inactive
O=C(Nc1ccc(Cl)cc1)N1CCN(C2CCCCC2)CC1	-6%	17%	-3%	93% (active)	inactive	inactive	inactive	inactive
CC(=O)c1ccc2c(c1)[C@H](NC(=O)c1cccc(Cl)c1Cl)[C@@H](CO)C(C)(C)O2	44%	5%	4%	99% (active)	inactive	inactive	inactive	inactive
Cc1nn(-c2ccccc2)nc1C(=O)N(Cc1ccc(-c2ccc(CNCCc3ccc(S(C)(=O)=O)cc3)cn2)cc1)C(C)CN(C)C (stereo not given)	87% (active)	25%	-8%	101% (active)	inactive	inactive	inactive	inactive
CCn1cnc2c(Nc3cccc([N+](=O)[O-])c3)nc(N3CCC(N4CCCCC4)CC3)nc21	35%	31%	3%	98% (active)	inactive	inactive	inactive	inactive

Compound	growth inhibition [1]	inhibition [2]	inhibition [3]	growth inhibition [4]	outcome [5]	outcome [6]	outcome [7]	outcome [8]
C#CCN(Cc1cc2c(=O)[nH]c(N)nc2cc1C)c1ccc(C(=O)N[C@@H](CCC(=O)O)C(=O)O)cc1	74% (active)	28%	-1%	92% (active)	inactive	inactive	inactive	inactive
CCOC(=O)c1ccc(N(CCCN(CCCN(c2ccc(C(=O)OCC)cc2)S(=O)(=O)c2ccc(C)cc2)CCc2ccc(O)cc2)S(=O)(=O)c2ccc(C)cc2)cc1	74% (active)	-11%	-1%	96% (active)	inactive	inactive	inactive	inactive
CCCN1CCC(NCc2cn(C)nc2-c2ccc(Oc3ccccc3)cc2)CC1	44%	34%	-3%	88% (active)	inactive	inactive	inactive	inactive
Cc1ccc(CON2C(N)=NC(N)=NC2(C)C)c(Cl)c1 (tested in a mixture with another compound)	96% (active)	67% (active)	0%	91% (active)	inactive	inactive	inactive	inactive
COc1ccc(CCNc2nc(SCc3ccccc3Cl)nc3ccccc23)cc1OC	2%	27%	0%	94% (active)	inactive	inactive	inactive	inactive
C=CCn1c(Sc2ccc(C#N)c([N+](=O)[O-])c2)nnc1-c1ccc(Cl)cc1	85% (active)	13%	3%	97% (active)	inactive	inactive	inactive	inactive
COc1ccc(C(=O)N[C@@H](CC(C)C)C(=O)NC2CC[C@@H](C)N(C(=O)Nc3ccc(Cl)cc3)CC2=O)cc1OCCN1CCOCC1 (stereo not given in full)	91% (active)	5%	5%	96% (active)	inactive	inactive	inactive	inactive
COc1cc(Cc2cnc(N)nc2N)cc(OCCCN2C(=O)c3ccccc3C2=O)c1OC	-3%	-1%	1%	96% (active)	inactive	inactive	inactive	inactive
Clc1ccc(Cn2nc(Br)nc2Br)c(Cl)c1	96% (active)	4%	2%	96% (active)	inactive	inactive	inactive	inactive
COc1ccc(-c2cccc(NC(=O)c3cccc(Cl)c3)c2)cc1CN1CCCC1	66% (active)	45%	1%	99% (active)	inactive	inactive	inactive	inactive
O=S(=O)(c1ccc(NC(=S)NN=Cc2ccccn2)cc1)N1CCCCC1	56% (active)	43%	-5%	98% (active)	inactive	inactive	inactive	inactive
C[C@@H]([C@@H](CCCCc1ccccc1)C(=O)N[C@H](C(=O)Nc1cccnc1)C(C)(C)C)N(O)C=O	98% (active)	0%	0%	98% (active)	inactive	inactive	inactive	inactive
COc1ccc2nc3cc(Cl)ccc3c(NCc3ccccc3)c2c1	50% (active)	8%	5%	101% (active)	inactive	inactive	inactive	inactive
COc1cccc(-c2cc(C(=O)NC3CCC(N4CCC(c5ccccc5C)CC4)CC3)[nH]n2)c1 (stereo not given)	58% (active)	60% (active)	-2%	99% (active)	inactive	inactive	inactive	inactive
COc1ccc(O)c(Cc2cnc3nc(N)[nH]c(=O)c3c2C)c1	6%	30%	-5%	96% (active)	inactive	inactive	inactive	inactive
CCOc1ccc(C2CCN(CCCCNC(=O)c3ccc(NC(=O)c4ccc(Cl)cc4)cc3)CC2)c(CC)c1	64% (active)	44%	-4%	100% (active)	inactive	inactive	inactive	inactive
Cc1cc(N(C)C)nc(Nc2ccc(NC(=O)c3cccc(F)c3)cc2)n1	62% (active)	-8%	4%	100% (active)	inactive	inactive	inactive	inactive
CC(C)C[C@@H](NC(=O)OC(C)(C)C)C(=O)Nc1ccc(Cc2ccc(NC(=O)[C@@H](CC(C)C)NC(=O)OC(C)(C)C)cc2)cc1	96% (active)	8%	6%	96% (active)	inactive	inactive	inactive	inactive
Cn1nc(-c2ccc(CNC3CCc4ccccc43)cc2)c2cnc(NCCN3CCCC3)nc21 (stereo not given)	17%	21%	-2%	99% (active)	inactive	inactive	inactive	inactive
Oc1c(CN2CCC(Cc3ccccc3)CC2)cc(Cl)c2cccnc12	94% (active)	49%	4%	96% (active)	inactive	inactive	inactive	inactive
